Source: PubChem BioAssay AID585 (National Center for Advancing Translational Sciences (NCATS), 2007)
Out of some 71,000 compounds screened, about 1,300 (1.8%) were called active. A call without a number means that no potency is given here. The call rests on the fitted dose curve. This excerpt belongs to a sample that is enriched for actives.

target: Beta-lactamase (Escherichia coli (strain K12)) (UniProt P00811); test: Promiscuous and Specific Inhibitors of AmpC Beta-Lactamase (assay without detergent); conditions: AmpC nitrocefin hydrolysis, absorbance 480 nm, no detergent; series mostly up to 28.7 µM
Outline: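 Enzyme, pH 7.0 phosphate. Compound titrations were pre-incubated with AmpC for 15 min at room temperature before nitrocefin (stock 800 uM) addition; product formation was recorded at 480 nm every 20 s for 4 min.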
Potency means the concentration at half of the fitted maximal effect.

Beta-lactamase (Escherichia coli (strain K12)), sequence (P00811 whole entry, looked up): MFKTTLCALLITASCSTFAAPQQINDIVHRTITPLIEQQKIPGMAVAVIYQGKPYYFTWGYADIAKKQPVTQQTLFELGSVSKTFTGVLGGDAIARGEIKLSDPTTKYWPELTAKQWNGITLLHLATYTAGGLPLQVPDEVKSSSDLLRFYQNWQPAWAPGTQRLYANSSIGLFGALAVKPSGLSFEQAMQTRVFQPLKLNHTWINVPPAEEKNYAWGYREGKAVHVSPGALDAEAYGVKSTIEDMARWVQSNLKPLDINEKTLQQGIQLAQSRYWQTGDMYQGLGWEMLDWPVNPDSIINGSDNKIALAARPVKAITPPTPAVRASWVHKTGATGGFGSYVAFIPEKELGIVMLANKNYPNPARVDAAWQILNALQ

SMILES | Potency | activity change, negative = inhibition
N#C/C(=C1\CCCN1)c1nc(-c2ccccc2)cs1 | inactive | –
CCOC(=O)C1(C(F)(F)F)N=C(N(C)C)OC(N(C)C)=N1 | inactive | –
CCOC(=O)N1CCN(C(=O)CSc2ccc(Cl)cc2)CC1 | inactive | –
COCc1cc(C)nc(SCC(=O)Nc2cccc(C)c2)c1C#N | inactive | –
Oc1ccc2ccccc2c1C=NCc1c(O)ccc2ccccc12 | – | -20.6% [at 5.75 µM] (inactive)
O=C(COC(=O)c1ccc(Oc2ccccc2)cc1)Nc1nnc(-c2ccccc2)o1 | 15.8 µM (active) | –
COc1cccc(NC(=O)Nc2nnc(N3CCCCC3C)s2)c1 (stereo not given) | 2.51 µM [single pt active] (active) | –
Cc1nc2nc(SCC(=O)NCc3ccco3)nn2c(C)c1Cc1ccccc1 | inactive | –
O=C(NCc1cccs1)C1CCN(S(=O)(=O)c2ccc3c(c2)OCCO3)CC1 | inactive | –
CC(C)c1nnc(NC(=O)C2CCCN2S(=O)(=O)c2ccc(Cl)cc2)s1 (stereo not given) | inactive | –
Cc1cccc(CC(=O)Nc2c3c(nn2-c2cccc(Cl)c2)CS(=O)C3)c1 (stereo not given) | inactive | –
O=C(C1CCN(S(=O)(=O)c2cnc[nH]2)CC1)N1CCN(Cc2ccc3c(c2)OCO3)CC1 | inactive | –
C=C1c2cc(CC)ccc2NC(=O)N1c1ccc(C)cc1 | 3.98 µM [single pt active] (active) | –
O=C(c1ccco1)N1CCN(C(=O)C2CC(c3ccc(Cl)c(Cl)c3)=NO2)CC1 (stereo not given) | inactive | –
c1ccc(CCN2CCN=C2Cc2ccccc2)cc1 | – | 13.3% [at 5.75 µM] (inactive)
COc1cccc(Nc2nnc(SCC(=O)N3CC(C)OC(C)C3)s2)c1 (stereo not given) | inactive | –
CC1=C2C(=O)OC(c3ccoc3)C2(C)CCC1 (stereo not given) | inactive | –
CC1=CC(C)(C)N(C(=O)CSc2nccn2C)c2cc(C)ccc21 | inactive | –
COC(=O)N1CCC2(CCCN(Cc3ccccc3OC)C2)CC1 | inactive | –
COc1cc2c(cc1OC)C(c1ccncc1)CC(=O)N2 (stereo not given) | inactive | –
COc1ccc(C2CC(c3ccccc3)Nc3ncnn32)cc1 (stereo not given) | 3.98 µM [single pt active] (active) | –
CCOC(=O)N1CCC(NC(=O)Cc2cn(C)c3ccccc23)CC1 | inactive | –
COc1cc(C2C(C(=O)Nc3ccccc3OC)=C(C)Nc3ncnn32)ccc1O (stereo not given) | 3.98 µM [single pt active] (active) | –
O=C(NCc1ccco1)c1nc(-c2ccccc2)n(-c2ccccc2)n1 | inactive | –
COc1ccc(Cl)cc1NC(=O)c1oc(C)nc1C | inactive | –
CN/C(=C\[N+](=O)[O-])NCCSCc1csc(CN(C)C)n1 | inactive | –
COCCNC(=O)CN1C(=O)CSc2ncccc21 | inactive | –
COC(=O)N1CCC[C@@]2(CCN(C(=O)NC(C)C)C2)C1 | inactive | –
CS(=O)(=O)N(CC(=O)N1CCN(Cc2ccc3c(c2)OCO3)CC1)c1ccc2c(c1)OCO2 | inactive | –
COc1ccc(C(=O)N/N=C2/C(=O)c3c(C)cc(C)cc3CC2(C)C)cc1 | – | 18.6% [at 5.75 µM] (inactive)
